Test results from article PMC5540273 (PLoS ONE, 2017).

These molecules were tested on RIOK2. Details: concentration: 1 μM, replicates: in singlicate; n = 1.
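Note: KINOMEscan kinase panel screen.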

Row | SMILES | %Inh
1 | COc1cc(Nc2nccc(N3CCC(NC(=O)Nc4cccc(C(C)=O)c4)C3)n2)cc(OC)c1OC (stereo not shown) [GSK1379753] | 0%
2 | CCn1c(-c2nonc2N)nc2c(C#CC(C)(C)O)ncc(OCCCCN)c21.O=C(O)C(F)(F)F.O=C(O)C(F)(F)F [GSK507274] | 0%
3 | COc1cc(Nc2nccc(-c3c(-c4cccc(NC(=O)c5c(F)cccc5F)c4)nn4ncccc34)n2)cc(OC)c1OC [GSK327238] | 5%
4 | O=C(Nc1n[nH]c2nc(-c3ccc(O)cc3)ccc12)C1CC1 [SB-710363] | 0%
5 | O=c1[nH]cc(-c2ccc(N3CCOCC3)cc2)c2sc(-c3cn[nH]c3)cc12 [GSK2276055] | 76%
6 | O=C(Nc1cccc(-c2nn3ccccc3c2-c2ccnc(Nc3cccc(F)c3)n2)c1)c1c(F)ccc(F)c1Cl [GSK357952] | 51%
7 | CC(C)c1nc(-c2cccc(NS(=O)(=O)c3c(F)cccc3F)c2F)c(-c2ccnc(Nc3ccc(N4CCOCC4)nc3)n2)s1 [GSK2008607] | 0%
8 | CC(=O)N1CCN(c2ccc(Nc3nccc(-c4sc(C(C)C)nc4-c4cccc(NS(=O)(=O)c5cccc(Cl)c5)c4)n3)cn2)CC1 [GSK1660437] | 10%
9 | O=C(Nc1cccc(-c2nn3ncccc3c2-c2ccnc(Nc3ccccc3)n2)c1)c1c(F)cccc1F [GSK198271] | 17%
10 | Cl.c1ccc(-c2ccc3c(Nc4ccc5[nH]ncc5c4)ccnc3c2)nc1 [GW440137] | 11%
11 | Cn1cc(-c2[nH]c3cc(NC(=O)[C@H](N)C4CCCCC4)cc4c3c2C=NNC4=O)cn1 | 21%
12 | CNC(=O)c1ccccc1Nc1nc(Nc2ccc(N3CCOCC3)cc2)ncc1Cl.Cl [GSK1576028] | 90.7%
13 | c1ccc(-c2cnc3nccnn23)cc1 [AH20685] | 0%
14 | CN(C)S(=O)(=O)c1cc(-c2ccc3nccc(-c4cccc(S(N)(=O)=O)c4)c3c2)cnc1N [GSK1669921] | 23%
15 | COc1cccc(NC(=O)NC2CCN(c3ccnc(Nc4cc(OC)c(OC)c(OC)c4)n3)C2)c1 (stereo not shown) [GSK1379763] | 0%
16 | C[C@@H](Oc1cc(-n2cnc3cc(-c4ccnc(NCCS(C)(=O)=O)c4)ccc32)sc1C(N)=O)c1ccccc1Cl [GSK907232] | 22%
17 | Fc1ccc(-c2ncn(C3CCNCC3)c2-c2ccnc(Oc3ccc(-c4ccccc4)cc3)n2)cc1 [SB-245391] | 0%
18 | COc1cccc(C(=O)Nc2cccc(Oc3ccc4nc(NC(=O)C5CC5)cn4n3)c2)c1 | 0%
19 | Nc1ncc(-c2cccnc2)c2scc(-c3ccc4c(c3)CCN4C(=O)Cc3ccccc3)c12 [GSK683281] | 96.6%

Row | SMILES | %Inh
20 | Cc1occc1-c1ncc(OC[C@@H](N)Cc2c[nH]c3ccccc23)cc1-c1ccc2[nH]nc(C)c2c1.O=C(O)C(F)(F)F [GSK682037] | 6%
21 | Nc1n[nH]c2cnc(-c3ccccc3)cc12 [SB-642124] | 20%
22 | Cc1ccc(S(=O)(=O)Nc2ccc(Nc3nccc(Nc4cccc5[nH]ncc45)n3)cc2)cc1 [GSK581271] | 40%
23 | c1ccc(-c2n[nH]cc2Nc2ccnc3ccccc23)nc1 [GW694077] | 86%
24 | COc1ccc(Nc2nccc(NCCNC(=O)c3cc4ccccc4s3)n2)cc1 [GSK1379896] | 0%
25 | Cc1ccc(F)c(C(=O)Nc2cccc(-c3nn4ccccc4c3-c3ccnc(Nc4cccc(F)c4)n3)c2)c1F [GSK361061] | 26%
26 | CC(C)(C)c1ccc2nccc(Nc3cccc(O)c3)c2c1 [GW856795] | 0%
27 | COc1cc(Nc2ncc3c(C)nc(-c4cc5ccccc5[nH]4)n3n2)cc(OC)c1OC [GW869516] | 0%
28 | COC(=O)Nc1nc2ccc(Oc3ccc(NC(=O)Nc4cc(C(F)(F)F)ccc4F)cc3)cc2n1C.Cl [GW692089] | 0%
29 | CCCCc1nn2ncccc2c1-c1ccnc(Nc2ccc(N3CCN(C)CC3)cc2)n1 [GW684941] | 44%
30 | O=C(O)C(F)(F)F.O=C(O)C(F)(F)F.O=c1[nH]ccc2nc(N[C@@H]3CCCNC3)nc(Nc3ccc(S(=O)(=O)N4CCOCC4)cc3)c12 [GSK2177277] | 65%
31 | Cl.Cl.NCC(C(=O)Nc1cc(Br)c(-c2ccnc3[nH]ccc23)s1)c1ccccc1 (stereo not shown) [GSK1269851] | 19%
32 | COc1ccc(-c2coc3ccc(-c4nnc(SCc5ccc(OC)c(C(F)(F)F)c5)o4)cc23)cc1 | 20%
33 | COc1cccc(-c2ccc3c(NC(=O)C4CC4)n[nH]c3n2)c1 [SB-710903] | 0%
34 | Oc1cc(Nc2ccnc3cc(I)ccc23)ccc1F [GW552771] | 29%
35 | COc1cc2c(cc1OCCN1CCNCC1)ncc1c3ccc(C#N)cc3[nH]c21 | 12%
36 | CCS(=O)(=O)c1ccc(OC)c(Nc2nccc(-c3c(-c4cccc(NC(=O)c5c(F)cccc5F)c4)nn4ncccc34)n2)c1 [GSK326180] | 0%
37 | Cc1cccc(Nc2nc(N[C@H]3CCNC3)ncc2C(N)=O)c1.Cl [GSK2197149] | 28%
